± gives the standard deviation.
Test system: RAW-Dual (murine macrophage reporter line)
Assay: NF-kB reporter (SEAP) activity fold change vs agonist alone; higher = enhanced NF-kB activity
Conditions: modulator concentration 10 µM; agonist: MPLA […]
Summary of the method: (§1)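 Compound reached 10 μM final in each well by pin transfer, onto RAW-Dual murine macrophage reporter cells seeded at 50 000 per well in 384-well plates. After 1 hour at 37 °C, the cells were stimulated overnight with a PRR agonist. SEAP in the supernatant was read with QUANTI-Blue at 620 nm absorbance for NF-κB, and Lucia luciferase was read with QUANTI-Luc luminescence for IRF. Each signal was turned into fold change against the mean agonist-only control on the same plate, and two replicate plates were averaged with propagated errors.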

Structure (SMILES) | NF-kB reporter
COC(=O)C1C(=O)C(=CNc2ccccc2O)C(=O)CC1(C)C (stereo not given) | 2.44 ± 0.19
Cc1cc(OCCCOc2cccc3cccnc23)ccc1Cl | 0.864 ± 0.052
CN(C)CCOC(c1ccccc1)c1ccccc1.Cl | 0.985 ± 0.11
O=C(Nc1cccnc1)c1ccc(OC2CCOCC2)nc1 | 1 ± 0.063
CCOC(=O)C1=CC2(CC)CCCN3CCc4c(n1c1ccccc41)C32 (stereo not given) | 0.915 ± 0.09
CCOC(=O)C1=C(C)NC(C)=C(C(=O)OCC)C1c1ccc(F)cc1 | 1.8 ± 0.067
CC12CCC3c4ccc(O)cc4CCC3C1CC(O)C2O (stereo not given) | 1.24 ± 0.093
COC(CNS(=O)(=O)c1ccccc1Cl)c1cccc(F)c1 (stereo not given) | 1.08 ± 0.038
CN(C)CCC=C1c2ccccc2Sc2ccc(Cl)cc21.Cl | 1.12 ± 0.13
CCCc1cc(=O)oc2cc(OCC(=O)OC)c(Cl)cc12 | 1.03 ± 0.041
CCOC(=O)c1ccccc1NC(=O)CN(c1cc(Cl)ccc1OC)S(C)(=O)=O | 0.897 ± 0.054
Cc1c(OCC(F)(F)F)ccnc1CS(=O)c1nc2ccccc2[nH]1 (stereo not given) | 0.929 ± 0.063
COc1cc2c3cc1Oc1cc(ccc1O)OC1c4c(cc(OC)c(O)c4Oc4ccc(cc4)CC3N(C)CC2)CCN1C (stereo not given) | 1.03 ± 0.084
Cc1nc(Nc2ncc(C(=O)Nc3c(C)cccc3Cl)s2)cc(N2CCN(CCO)CC2)n1.O | 0.644 ± 0.041
COc1cccc(CCc2ccccc2OCC(CN(C)C)OC(=O)CCC(=O)O)c1.Cl (stereo not given) | 0.925 ± 0.057
Nc1ccc(S(N)(=O)=O)cc1 | 1 ± 0.088
N#Cc1nc(-c2ccc(COc3ccccc3)o2)oc1N1CCCCC1 | 1.12 ± 0.069
O=C1OCCN1C1CCN(C(=O)C2(c3ccc(F)cc3)CC2)C1 (stereo not given) | 1.06 ± 0.074
Cl.O=C1Cc2cc(CCN3CCN(c4nsc5ccccc45)CC3)c(Cl)cc2N1 | 0.85 ± 0.059
COc1ccc(CNC(=O)NCC#CCOc2cccc(C(F)(F)F)c2)cc1OC | 0.95 ± 0.063

Structure (SMILES) | NF-kB reporter
CS(=O)(=O)N(CC(=O)Nc1ccccc1Br)c1ccc(Cl)c(C(F)(F)F)c1 | 0.77 ± 0.072
CN(C)CCCN(C(=O)Cc1ccc(F)cc1)c1nc2ccc(Cl)cc2s1.Cl | 1.08 ± 0.1
CC1CN(Cc2ccccn2)CCC1=O (stereo not given) | 1.03 ± 0.062
C[C@@H](O[C@H]1OCCN(Cc2n[nH]c(=O)[nH]2)[C@H]1c1ccc(F)cc1)c1cc(C(F)(F)F)cc(C(F)(F)F)c1 | 0.806 ± 0.073
c1ccc(-c2ccc(C(c3ccccc3)n3ccnc3)cc2)cc1 (stereo not given) | 1.22 ± 0.12
CC(C)(C)NC[C@H](O)COc1nsnc1N1CCOCC1.O=C(O)/C=C\C(=O)O | 0.917 ± 0.056
Cc1cccc(NC(=O)Cc2nnc(NC(=O)Nc3ccc(F)cc3)s2)c1 | 0.917 ± 0.055
Cc1ccc(C2(c3ccc(C)cc3)CC2C(=O)Nc2cccnc2)cc1 (stereo not given) | 0.82 ± 0.023
O=[N+]([O-])c1ccc(CSc2nc3ccccc3[nH]2)cc1 | 1.01 ± 0.024
O=C(Nc1cc2c(cc1Cl)OCCO2)c1cc(Cl)ccc1O | 0.969 ± 0.092
O=C(NCCCO)C(=O)Nc1ccccc1F | 1 ± 0.099
CC12CC3CC(C)(C1)CC(N)(C3)C2 [Prestw-978] | 0.996 ± 0.095
COc1ccc(N(CC(=O)NCCSCc2cccc(Cl)c2)S(C)(=O)=O)cc1Cl | 0.831 ± 0.05
Cc1cnc2c(c1NCCCO)c(=O)n(C)c(=O)n2C | 1.02 ± 0.027
CN(C)CCC=C1c2ccccc2C=Cc2ccccc21.Cl | 1.13 ± 0.069
Cc1cn2c(nc1=O)OC1C(O)C(CO)OC12 (stereo not given) | 0.953 ± 0.091
CC1(C)CC(=O)C2=C(C1)OC(N)=C(C#N)C21CCCCC1 | 0.895 ± 0.14
Cc1ccc(OCCCOc2cccc3cccnc23)c(Br)c1 | 1.01 ± 0.027
O=C(Cn1cnc([N+](=O)[O-])n1)Nc1cc(Oc2cccc(C(F)(F)F)c2)cc([N+](=O)[O-])c1 | 0.406 ± 0.043
COc1ccc(S(=O)(=O)N2CCC(c3ccccc3)S(=O)(=O)CC2)cc1Cl (stereo not given) | 0.978 ± 0.065

Test system: RAW-Dual (murine macrophage reporter line)
Assay: IRF reporter (Lucia luciferase) activity fold change vs agonist alone; higher = enhanced IRF activity
Conditions: modulator concentration 10 µM; agonist: 3'3'-cGAMP 10 ug/mL
Summary of the method: as §1

Structure (SMILES) | IRF reporter
COC(=O)C1C(=O)C(=CNc2ccccc2O)C(=O)CC1(C)C (stereo not given) | 0.183 ± 0.011
Cc1cc(OCCCOc2cccc3cccnc23)ccc1Cl | 0.998 ± 0.025
CN(C)CCOC(c1ccccc1)c1ccccc1.Cl | 0.791 ± 0.029
O=C(Nc1cccnc1)c1ccc(OC2CCOCC2)nc1 | 0.912 ± 0.046
CCOC(=O)C1=CC2(CC)CCCN3CCc4c(n1c1ccccc41)C32 (stereo not given) | 0.963 ± 0.032
CCOC(=O)C1=C(C)NC(C)=C(C(=O)OCC)C1c1ccc(F)cc1 | 1.05 ± 0.037
CC12CCC3c4ccc(O)cc4CCC3C1CC(O)C2O (stereo not given) | 0.596 ± 0.022
COC(CNS(=O)(=O)c1ccccc1Cl)c1cccc(F)c1 (stereo not given) | 0.849 ± 0.045
CN(C)CCC=C1c2ccccc2Sc2ccc(Cl)cc21.Cl | 0.412 ± 0.046
CCCc1cc(=O)oc2cc(OCC(=O)OC)c(Cl)cc12 | 0.96 ± 0.13
CCOC(=O)c1ccccc1NC(=O)CN(c1cc(Cl)ccc1OC)S(C)(=O)=O | 1.02 ± 0.029
Cc1c(OCC(F)(F)F)ccnc1CS(=O)c1nc2ccccc2[nH]1 (stereo not given) | 0.699 ± 0.037
COc1cc2c3cc1Oc1cc(ccc1O)OC1c4c(cc(OC)c(O)c4Oc4ccc(cc4)CC3N(C)CC2)CCN1C (stereo not given) | 0.793 ± 0.034
Cc1nc(Nc2ncc(C(=O)Nc3c(C)cccc3Cl)s2)cc(N2CCN(CCO)CC2)n1.O | 0.0905 ± 0.0031
COc1cccc(CCc2ccccc2OCC(CN(C)C)OC(=O)CCC(=O)O)c1.Cl (stereo not given) | 0.512 ± 0.018
Nc1ccc(S(N)(=O)=O)cc1 | 1.22 ± 0.27
N#Cc1nc(-c2ccc(COc3ccccc3)o2)oc1N1CCCCC1 | 1.27 ± 0.071
O=C1OCCN1C1CCN(C(=O)C2(c3ccc(F)cc3)CC2)C1 (stereo not given) | 0.843 ± 0.15
Cl.O=C1Cc2cc(CCN3CCN(c4nsc5ccccc45)CC3)c(Cl)cc2N1 | 0.646 ± 0.027
COc1ccc(CNC(=O)NCC#CCOc2cccc(C(F)(F)F)c2)cc1OC | 1.01 ± 0.05

Structure (SMILES) | IRF reporter
CS(=O)(=O)N(CC(=O)Nc1ccccc1Br)c1ccc(Cl)c(C(F)(F)F)c1 | 1.15 ± 0.055
CN(C)CCCN(C(=O)Cc1ccc(F)cc1)c1nc2ccc(Cl)cc2s1.Cl | 0.799 ± 0.035
CC1CN(Cc2ccccn2)CCC1=O (stereo not given) | 0.978 ± 0.027
C[C@@H](O[C@H]1OCCN(Cc2n[nH]c(=O)[nH]2)[C@H]1c1ccc(F)cc1)c1cc(C(F)(F)F)cc(C(F)(F)F)c1 | 0.961 ± 0.045
c1ccc(-c2ccc(C(c3ccccc3)n3ccnc3)cc2)cc1 (stereo not given) | 0.966 ± 0.044
CC(C)(C)NC[C@H](O)COc1nsnc1N1CCOCC1.O=C(O)/C=C\C(=O)O | 0.906 ± 0.031
Cc1cccc(NC(=O)Cc2nnc(NC(=O)Nc3ccc(F)cc3)s2)c1 | 1 ± 0.051
Cc1ccc(C2(c3ccc(C)cc3)CC2C(=O)Nc2cccnc2)cc1 (stereo not given) | 1.02 ± 0.036
O=[N+]([O-])c1ccc(CSc2nc3ccccc3[nH]2)cc1 | 0.834 ± 0.048
O=C(Nc1cc2c(cc1Cl)OCCO2)c1cc(Cl)ccc1O | 1.08 ± 0.034
O=C(NCCCO)C(=O)Nc1ccccc1F | 0.968 ± 0.062
CC12CC3CC(C)(C1)CC(N)(C3)C2 [Prestw-978] | 1.26 ± 0.045
COc1ccc(N(CC(=O)NCCSCc2cccc(Cl)c2)S(C)(=O)=O)cc1Cl | 1.11 ± 0.031
Cc1cnc2c(c1NCCCO)c(=O)n(C)c(=O)n2C | 0.881 ± 0.04
CN(C)CCC=C1c2ccccc2C=Cc2ccccc21.Cl | 0.406 ± 0.019
Cc1cn2c(nc1=O)OC1C(O)C(CO)OC12 (stereo not given) | 1.02 ± 0.048
CC1(C)CC(=O)C2=C(C1)OC(N)=C(C#N)C21CCCCC1 | 0.867 ± 0.024
Cc1ccc(OCCCOc2cccc3cccnc23)c(Br)c1 | 0.829 ± 0.053
O=C(Cn1cnc([N+](=O)[O-])n1)Nc1cc(Oc2cccc(C(F)(F)F)c2)cc([N+](=O)[O-])c1 | 0.902 ± 0.022
COc1ccc(S(=O)(=O)N2CCC(c3ccccc3)S(=O)(=O)CC2)cc1Cl (stereo not given) | 0.708 ± 0.024
